Inconclusive results are not listed. Values without a mark were called inactive. Calls of active or inactive are those of the source. Calls come from the whole dose curve; as a rule, active = well fitted cell-killing curve with a large enough effect in the repeat runs; inconclusive = weak or mixed curves, or effect the other way; inactive = flat fitted curve, though single readings scatter.

Assay [1] in a line: cAMP Responsive Elements (CRE) small molecule antagonists, cell-based qHTS assay: qHTS cell viability counter screen (AID 2060913). Note: nearly all actives have a fitted effect of over 40% in size. In outline: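 CRE-bla HEK293T cells were seeded in assay medium with 10% dialyzed FBS, incubated 18 hrs at 37 C, then exposed to compounds plus 0.25 uM final NKH477 for 3 hrs. Viability was read by CellTiter-Glo luminescence after 30 min, in the same wells.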
A general note: In qHTS, concentration-response curves come from the screen itself.

Assay [2] can be described thus: cAMP Responsive Elements (CRE) small molecule agonists, cell-based qHTS assay: qHTS cell viability counter screen (AID 2060914). Note: nearly all actives have a fitted effect of over 50% in size. In outline:
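Cytotoxicity was measured as ATP luminescence (CellTiter-Glo, 30 min at room temperature) in the same wells as the CRE-bla FRET read-out. HEK293T CRE-bla cells had 3 h compound exposure at 37C/5% CO2.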
% is set by controls: 0 for no effect and ±100 for the full control effect.

In the case of `CN(C)CC/C=C1\c2ccccc2COc2ccccc21`, the Potency result in assay [1] and in assay [2] was “inactive” each time.
Consider `CC(C)c1c(C(=O)Nc2ccccc2)c(-c2ccccc2)c(-c2ccc(F)cc2)n1CC[C@@H](O)C[C@@H](O)CC(=O)O`, for which the Potency result in assay [1] and in assay [2] was “inactive” in each case.
As to `O=C(O)c1cccc(C(=O)O)c1C(=O)O`, the Potency result in assay [1] and in assay [2] was “inactive” throughout.
In the case of `CC(C)(C)c1n[nH]c(=O)n(N)c1=O`, the Potency result in assay [1] and in assay [2] was “inactive” in each case.
`Cc1ncc([C@@H](CCCCCCc2ccc3c(n2)NCCC3)CC(=O)O)cn1`: the Potency result in assay [1] and in assay [2] was “inactive” in each case.
As to `Nc1c2c(nc3ccccc13)CCCC2`, the Potency result in assay [1] and in assay [2] was “inactive” in each case.
As for `CN(Cc1cc(Br)cc(Br)c1N)C1CCCCC1`, the Potency result in assay [1] and in assay [2] was “inactive” throughout.
On to `COc1cc(NS(=O)(=O)c2ccc(N)cc2)nc(C)n1`, for which the Potency result in assay [1] and in assay [2] was “inactive” each time.
For the molecule `Sc1nc(S)nc(S)n1`, the Potency entry in assay [1] and in assay [2] was “inactive” in each case.
Regarding `Oc1cccc2c(O)cccc12`, the Potency result in assay [1] and in assay [2] was “inactive” in each case.
Regarding `O=c1[nH]c2ccc(S(=O)CCN3CCC(Cc4ccc(F)cc4)CC3)cc2o1` (centres undefined), the Potency result in assay [1] and in assay [2] was “inactive” in each case.
Consider `OC[C@@H](O)[C@@H](O)[C@H](O)[C@H](O)CO`, for which the Potency entry in assay [1] and in assay [2] was “inactive” each time.
Consider `c1cnc2cc3c(cc2n1)C1CNCC3C1`, for which the Potency entry in assay [1] and in assay [2] was “inactive” each time.
Turning to `C=CCOc1c(Br)cc(Br)cc1Br`, the Potency result in assay [1] and in assay [2] was “inactive” each time.
Turning to `Cc1ccc2c(n1)Oc1ccc(C(C)C(=O)OCC(=O)N(C)C)cc1C2` (centres undefined), the Potency result in assay [1] and in assay [2] was “inactive” throughout.
Consider `CCCCC(=O)N(C)C`, for which the Potency result in assay [1] and in assay [2] was “inactive” each time.
Consider `OC(CN1CCC(Cc2ccc(F)cc2)CC1)c1ccc(Cl)cc1` (centres undefined), for which the Potency result in assay [1] and in assay [2] was “inactive” throughout.
Turning to `CCC(=O)CC`, the Potency result in assay [1] and in assay [2] was “inactive” throughout.
With `C=CCn1c(=O)n([C@@H]2O[C@H](CO)[C@@H](O)[C@H]2O)c2nc(N)[nH]c(=O)c21`, the Potency entry in assay [1] and in assay [2] was “inactive” in each case.
As to `Nc1ccccc1O`, the Potency entry in assay [1] and in assay [2] was “inactive” each time.
`CC(=O)/C=C/C1=C(C)CCCC1(C)C`: the Potency result in assay [1] and in assay [2] was “inactive” throughout.
Consider `NS(=O)(=O)c1ccccc1OC(F)(F)F`, for which the Potency result in assay [1] and in assay [2] was “inactive” in each case.
Take `CC(C)(C(=O)O)c1ccc(C(O)CCCN2CCC(C(O)(c3ccccc3)c3ccccc3)CC2)cc1` (centres undefined): the Potency entry in assay [1] and in assay [2] was “inactive” in each case.
As for `Clc1ccccc1C(c1ccccc1)(c1ccccc1)n1ccnc1`, the Potency entry in assay [1] and in assay [2] was “inactive” in each case.
Regarding `COc1cc(C(=O)NS(=O)(=O)c2ccccc2C)ccc1Cc1cn(C)c2ccc(NC(=O)OC3CCCC3)cc12`, the Potency result in assay [1] and in assay [2] was “inactive” each time.
As to `CN(C)CCC=C1c2ccccc2CCc2ccccc21`, the Potency result in assay [1] and in assay [2] was “inactive” throughout.
Take `CCCCCC`: the Potency result in assay [1] and in assay [2] was “inactive” throughout.
Regarding `CCCCCC(CO)CCC` (centres undefined), the Potency result in assay [1] and in assay [2] was “inactive” in each case.
As for `CC(C)N1C(=O)c2ccccc2C1=O`, the Potency entry in assay [1] and in assay [2] was “inactive” each time.
As for `C=CC(OCC)OCC`, the Potency entry in assay [1] and in assay [2] was “inactive” in each case.
With `CN1CCN(c2ccccc2/C=C2\SCCN(c3ccc(Cl)c(Cl)c3)C2=O)CC1`, the Potency result in assay [1] and in assay [2] was “inactive” in each case.
As for `COc1cccc(N(C)C(=S)Oc2ccc3c(c2)CCCC3)n1`, the Potency result in assay [1] and in assay [2] was “inactive” each time.
In the case of `c1ccc2c(c1)ccc1cc3c(ccc4ccccc43)cc12`, the Potency result in assay [1] and in assay [2] was “inactive” in each case.
Regarding `CN(C)CCOCCN(C)C`, the Potency entry in assay [1] and in assay [2] was “inactive” each time.
As for `OCc1c2ccccc2cc2ccccc12`, the Potency entry in assay [1] and in assay [2] was “inactive” throughout.
On to `COC(=O)N[C@H](C(=O)N[C@@H](Cc1ccccc1)[C@@H](O)CN(Cc1ccc(-c2ccccn2)cc1)NC(=O)[C@@H](NC(=O)OC)C(C)(C)C)C(C)(C)C`, for which the Potency result in assay [1] and in assay [2] was “inactive” in each case.
For `C=C(C)C(=O)OCCC(F)(F)C(F)(F)C(F)(F)C(F)(F)C(F)(F)C(F)(F)F`, the Potency entry in assay [1] and in assay [2] was “inactive” in each case.
As for `CCC1CCCCC1`, the Potency entry in assay [1] and in assay [2] was “inactive” each time.
On to `COCCOc1cc2cc(C(=O)NC3CCN(C(C)C)CC3)n(CC(=O)Nc3ccc(Cl)cn3)c2cn1`, for which the Potency result in assay [1] and in assay [2] was “inactive” each time.
On to `Clc1ccccn1`, for which the Potency result in assay [1] and in assay [2] was “inactive” each time.
In the case of `CCCCCC[C@@H](O)C/C=C\CCCCCCCC(=O)OC`, the Potency result in assay [1] and in assay [2] was “inactive” throughout.
`CCCSc1ccc2nc(NC(=O)OC)[nH]c2c1`: the Potency entry in assay [1] and in assay [2] was “inactive” throughout.
Turning to `CCn1cc(C(=O)O)c(=O)c2cnc(N3CCCC3)nc21`, the viability change, negative = cytotoxic in assay [1] is 3.75% [at 8.39 µM]. Moreover, in assay [2], the activity change, negative = cytotoxicity is -22.5% [at 8.39 µM].
Take `C/C(Cl)=C/CCl`: the Potency entry in assay [1] and in assay [2] was “inactive” throughout.
Take `CC(C)c1ccccc1`: the Potency entry in assay [1] and in assay [2] was “inactive” each time.
Regarding `CCOC(=O)c1ccccc1`, the Potency result in assay [1] and in assay [2] was “inactive” each time.
Regarding `CCCC(=O)OCCc1ccccc1`, the Potency entry in assay [1] and in assay [2] was “inactive” in each case.
`CCCCOCCOC(=O)c1cccnc1`: the Potency entry in assay [1] and in assay [2] was “inactive” in each case.
With `CC(=O)Oc1cccc(C)c1`, the Potency entry in assay [1] and in assay [2] was “inactive” each time.
Turning to `O=C(O)c1ccccc1Cl`, the Potency entry in assay [1] and in assay [2] was “inactive” in each case.
`CC1=CC2C3CC(C=C3C)C2C1` (centres undefined): the Potency entry in assay [1] and in assay [2] was “inactive” each time.
Take `CCCCCCCCCCCCCCCCCC(=O)OCC(O)CO` (centres undefined): the Potency result in assay [1] and in assay [2] was “inactive” in each case.
